# Reference: PubChem BioAssay (EPA / NIEHS)
# The source holds several records for some structures; these can differ, active in one and inactive in another. Calls of active or inactive are those of the source. How the source made its calls: active means hit-call score of the fitted dose curve at least 0.9, where 1 is the maximum; inactive means score below 0.9.
# Read-out: Thrombomodulin, THBD (gene 7056)
# Assay: BSK_3C_Thrombomodulin: BioMAP Diversity Plus: 3C Assay for Thrombomodulin Biomarker Activity (AID 2283029)
# Conditions: primary human endothelial cells (HUVEC); actives raise or lower the signal
# How it was run: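 In a multiplexed primary-cell system, human umbilical vein endothelium received chemical and was assayed 24 h later for thrombomodulin by ELISA. Parallel cultures were SRB-stained (0.1% SRB after 10% TCA fixation, read at 560 nm) to flag cytotoxicity.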
Compound,outcome,AC50
O=C(Nc1ccc2c(O)c(N=Nc3ccc(N=Nc4ccc(S(=O)(=O)O)cc4)cc3)c(S(=O)(=O)O)cc2c1)c1ccccc1,inactive,–
O=C1OC[C@H](Cc2cccc(O)c2)[C@H]1Cc1cccc(O)c1,inactive,–
O=C1c2ccccc2C(=O)c2c(O)ccc(O)c21,inactive,–
CCOC(=O)C(C#N)=C(c1ccccc1)c1ccccc1,inactive,8.14 µM (active)
C1=CC2C3C=CC(C3)C2C1 (stereo unspecified),inactive,–

# Read-out: Urokinase-type plasminogen activator receptor (uPAR), PLAUR (gene 5329)
# Assay: BSK_4H_uPAR: BioMAP Diversity Plus: 4H Assay for Urokinase-type plasminogen activator receptor (uPAR) Biomarker Activity (AID 2283030)
# Conditions: primary human endothelial cells (HUVEC); actives raise or lower the signal
# How it was run: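 uPAR level read by ELISA on HUVEC cultures (BioMAP 4H) 24 h post-dosing, analyzed for gain or loss relative to DMSO. Parallel SRB staining assessed overt cytotoxicity.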
Compound,outcome,AC50
O=C(Nc1ccc2c(O)c(N=Nc3ccc(N=Nc4ccc(S(=O)(=O)O)cc4)cc3)c(S(=O)(=O)O)cc2c1)c1ccccc1,inactive,–
O=C1OC[C@H](Cc2cccc(O)c2)[C@H]1Cc1cccc(O)c1,inactive,–
O=C1c2ccccc2C(=O)c2c(O)ccc(O)c21,–,6.4 µM (active)
CCOC(=O)C(C#N)=C(c1ccccc1)c1ccccc1,inactive,–
C1=CC2C3C=CC(C3)C2C1 (stereo unspecified),inactive,–
